# Legend:
# Assay in all cases: DAPPL (digital affinity profiling via proximity ligation, sequencing); 10 mM Tris-HCl pH 7.5, 50 mM NaCl, 1 mM DTT, 4% glycerol, room temperature, 30 min; GST-TFs on glutathione beads, 16-mer random dsDNA library, 0.1% formaldehyde crosslink after washing; high values mean tight binding
# FEV = target: T1, FEV (Homo sapiens, UniProt Q99581 1-238); conditions: protein: recombinant; tags: N-terminal GST; dsDNA, one strand shown
# T1 sequence: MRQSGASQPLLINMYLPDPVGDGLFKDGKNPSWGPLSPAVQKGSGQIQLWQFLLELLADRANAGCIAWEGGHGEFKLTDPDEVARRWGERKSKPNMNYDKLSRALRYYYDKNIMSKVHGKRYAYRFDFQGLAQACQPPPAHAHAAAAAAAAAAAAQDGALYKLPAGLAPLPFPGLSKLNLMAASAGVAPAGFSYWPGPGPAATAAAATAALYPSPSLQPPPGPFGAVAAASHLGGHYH
# Method in brief: (§1)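 Sequencing on an Illumina NextSeq500 followed washing, crosslinking with 0.1% formaldehyde, proximity ligation (BsaI/T4 ligase, 1 h, 37 °C) and PCR amplification of pools that had been incubated for 30 min at room temperature with 200 nmole of a random double-stranded 16-mer DNA library in Tris/NaCl/DTT/glycerol buffer. Each pool held DNA-barcoded human transcription factors, expressed in yeast as GST fusions and captured on glutathione beads, plus a tag-only sample. Binding signal is a hexamer's read frequency for a factor divided by its frequency in the tag-only sample.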
# ETV5 = ETV5 (Homo sapiens, UniProt P41161 1-510); conditions: protein: recombinant; tags: N-terminal GST; dsDNA, one strand shown
# Chain of ETV5 (P41161 whole entry): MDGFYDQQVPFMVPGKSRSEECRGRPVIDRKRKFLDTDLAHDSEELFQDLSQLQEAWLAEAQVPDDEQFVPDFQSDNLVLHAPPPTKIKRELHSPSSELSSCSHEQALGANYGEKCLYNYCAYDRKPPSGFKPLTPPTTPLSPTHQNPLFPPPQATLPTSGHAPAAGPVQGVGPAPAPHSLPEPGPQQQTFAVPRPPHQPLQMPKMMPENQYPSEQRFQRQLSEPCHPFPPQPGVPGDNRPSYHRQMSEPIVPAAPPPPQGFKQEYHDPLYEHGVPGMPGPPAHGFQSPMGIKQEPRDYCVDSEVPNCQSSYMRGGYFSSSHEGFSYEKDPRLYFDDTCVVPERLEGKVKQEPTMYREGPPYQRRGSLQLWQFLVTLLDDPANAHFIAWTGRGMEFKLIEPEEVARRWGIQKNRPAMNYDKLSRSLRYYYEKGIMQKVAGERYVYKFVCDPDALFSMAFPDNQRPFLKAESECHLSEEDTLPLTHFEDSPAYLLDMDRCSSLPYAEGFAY
# Method in brief: as §1
# HSF1 = HSF1 (Homo sapiens, UniProt Q00613 1-529); conditions: protein: recombinant; tags: N-terminal GST; chain copies: 3; dsDNA, one strand shown
# Chain of HSF1 (Q00613 whole entry): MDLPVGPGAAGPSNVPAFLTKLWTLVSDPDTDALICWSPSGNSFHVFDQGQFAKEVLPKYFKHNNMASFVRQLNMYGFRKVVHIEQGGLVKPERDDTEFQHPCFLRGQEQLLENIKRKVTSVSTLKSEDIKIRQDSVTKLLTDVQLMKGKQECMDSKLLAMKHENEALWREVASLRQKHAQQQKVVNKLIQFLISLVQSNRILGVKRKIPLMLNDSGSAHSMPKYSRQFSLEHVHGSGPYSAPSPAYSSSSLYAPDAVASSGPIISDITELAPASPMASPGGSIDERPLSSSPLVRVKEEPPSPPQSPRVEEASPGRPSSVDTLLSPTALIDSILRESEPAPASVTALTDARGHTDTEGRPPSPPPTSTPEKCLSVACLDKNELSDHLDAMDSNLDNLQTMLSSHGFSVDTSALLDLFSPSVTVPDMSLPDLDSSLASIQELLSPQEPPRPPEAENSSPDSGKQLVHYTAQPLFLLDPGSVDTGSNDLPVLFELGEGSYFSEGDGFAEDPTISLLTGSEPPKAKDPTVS
# Method in brief: as §1
# SPIC = target: T2, SPIC (Homo sapiens, UniProt Q8N5J4 1-248); conditions: protein: recombinant; tags: N-terminal GST; dsDNA, one strand shown
# T2 sequence: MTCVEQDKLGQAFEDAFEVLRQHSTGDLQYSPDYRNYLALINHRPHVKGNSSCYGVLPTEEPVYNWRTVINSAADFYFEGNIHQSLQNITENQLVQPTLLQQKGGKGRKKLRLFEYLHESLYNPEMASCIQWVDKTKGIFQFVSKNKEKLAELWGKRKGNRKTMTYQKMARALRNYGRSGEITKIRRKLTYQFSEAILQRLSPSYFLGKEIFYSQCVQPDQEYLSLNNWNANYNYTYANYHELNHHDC
# Method in brief: as §1
# ELF4 = ELF4 (Homo sapiens, UniProt Q99607 1-663); conditions: protein: recombinant; tags: N-terminal GST; dsDNA, one strand shown
# Chain of ELF4 (Q99607 whole entry): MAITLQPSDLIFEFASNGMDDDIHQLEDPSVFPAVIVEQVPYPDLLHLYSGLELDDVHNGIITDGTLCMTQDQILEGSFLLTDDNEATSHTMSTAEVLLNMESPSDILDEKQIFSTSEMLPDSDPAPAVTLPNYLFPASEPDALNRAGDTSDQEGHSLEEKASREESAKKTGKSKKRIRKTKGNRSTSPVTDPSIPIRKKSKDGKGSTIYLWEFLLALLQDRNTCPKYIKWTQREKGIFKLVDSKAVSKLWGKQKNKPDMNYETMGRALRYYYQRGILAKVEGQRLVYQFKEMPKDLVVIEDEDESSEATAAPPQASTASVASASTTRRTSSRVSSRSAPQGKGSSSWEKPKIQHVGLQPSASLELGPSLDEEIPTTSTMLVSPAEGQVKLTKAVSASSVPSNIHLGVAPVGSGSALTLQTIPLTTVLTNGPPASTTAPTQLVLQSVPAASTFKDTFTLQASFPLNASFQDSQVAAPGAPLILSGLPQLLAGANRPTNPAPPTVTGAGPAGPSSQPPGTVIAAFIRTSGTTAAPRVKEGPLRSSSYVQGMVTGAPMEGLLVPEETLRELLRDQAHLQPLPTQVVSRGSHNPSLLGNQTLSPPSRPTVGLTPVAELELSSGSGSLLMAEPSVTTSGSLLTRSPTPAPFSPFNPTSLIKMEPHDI
# Method in brief: as §1
# ELK4 = target: T3, ELK4 (Homo sapiens, UniProt P28324-2 1-405); conditions: protein: recombinant; tags: N-terminal GST; dsDNA, one strand shown
# T3 sequence: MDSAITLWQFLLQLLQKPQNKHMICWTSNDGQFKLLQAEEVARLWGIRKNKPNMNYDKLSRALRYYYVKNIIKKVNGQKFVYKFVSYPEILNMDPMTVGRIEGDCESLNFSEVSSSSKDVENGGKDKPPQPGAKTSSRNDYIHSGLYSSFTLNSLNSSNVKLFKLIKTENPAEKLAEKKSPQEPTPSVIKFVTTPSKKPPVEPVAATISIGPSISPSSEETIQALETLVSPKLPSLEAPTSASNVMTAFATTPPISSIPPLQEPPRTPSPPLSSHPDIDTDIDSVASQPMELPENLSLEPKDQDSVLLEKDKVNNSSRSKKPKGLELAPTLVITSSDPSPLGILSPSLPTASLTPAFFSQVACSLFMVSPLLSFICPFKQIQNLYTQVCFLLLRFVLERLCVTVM
# Method in brief: as §1
# ETV2 = target: T4, ETV2 (Homo sapiens, UniProt O00321 1-342); conditions: protein: recombinant; tags: N-terminal GST; dsDNA, one strand shown
# T4 sequence: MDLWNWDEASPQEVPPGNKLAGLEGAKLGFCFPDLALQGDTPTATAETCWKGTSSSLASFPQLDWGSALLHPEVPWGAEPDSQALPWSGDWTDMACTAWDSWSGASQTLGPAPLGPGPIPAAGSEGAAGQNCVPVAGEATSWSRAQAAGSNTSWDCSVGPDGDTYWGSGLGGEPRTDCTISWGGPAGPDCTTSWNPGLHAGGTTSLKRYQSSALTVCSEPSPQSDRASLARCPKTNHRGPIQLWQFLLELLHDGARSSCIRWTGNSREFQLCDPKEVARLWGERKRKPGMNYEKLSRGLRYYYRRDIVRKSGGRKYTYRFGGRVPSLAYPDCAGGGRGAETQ
# Method in brief: as §1
# ELF3 = target: T5, ELF3 (Homo sapiens, UniProt P78545 1-371); conditions: protein: recombinant; tags: N-terminal GST; dsDNA, one strand shown
# T5 sequence: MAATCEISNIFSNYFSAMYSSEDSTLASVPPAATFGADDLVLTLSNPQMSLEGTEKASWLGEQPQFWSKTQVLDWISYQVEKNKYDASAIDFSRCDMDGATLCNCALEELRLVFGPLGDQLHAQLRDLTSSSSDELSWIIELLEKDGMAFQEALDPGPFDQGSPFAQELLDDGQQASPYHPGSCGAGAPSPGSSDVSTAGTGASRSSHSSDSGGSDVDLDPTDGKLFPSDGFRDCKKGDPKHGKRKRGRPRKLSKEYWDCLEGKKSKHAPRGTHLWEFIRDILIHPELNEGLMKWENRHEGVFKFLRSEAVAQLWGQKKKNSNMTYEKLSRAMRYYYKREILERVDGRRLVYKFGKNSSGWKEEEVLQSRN
# Method in brief: as §1
# CRX = CRX (Homo sapiens, UniProt O43186 1-299); conditions: protein: recombinant; tags: N-terminal GST; dsDNA, one strand shown
# Chain of CRX (O43186 whole entry): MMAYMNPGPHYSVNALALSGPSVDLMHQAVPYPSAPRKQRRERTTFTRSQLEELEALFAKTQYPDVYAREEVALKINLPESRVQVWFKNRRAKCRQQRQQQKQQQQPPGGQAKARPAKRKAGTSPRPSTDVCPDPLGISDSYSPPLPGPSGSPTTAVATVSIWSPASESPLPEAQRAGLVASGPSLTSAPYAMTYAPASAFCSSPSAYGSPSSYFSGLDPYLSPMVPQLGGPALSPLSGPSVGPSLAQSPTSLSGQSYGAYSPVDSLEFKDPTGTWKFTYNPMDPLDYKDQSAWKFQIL
# Method in brief: as §1
sequence,measurement,setting,value
AATCCC,binding signal,FEV,"1.41 fold enrichment (6-mer frequency, TF over GST control)"
same,binding signal,ETV5,"1.3 fold enrichment (6-mer frequency, TF over GST control)"
same,binding signal,HSF1,"2.47 fold enrichment (6-mer frequency, TF over GST control)"
same,binding signal,SPIC,"1.2 fold enrichment (6-mer frequency, TF over GST control)"
same,binding signal,ELF4,"1.33 fold enrichment (6-mer frequency, TF over GST control)"
same,binding signal,ELK4,"1.28 fold enrichment (6-mer frequency, TF over GST control)"
same,binding signal,ETV2,"1.37 fold enrichment (6-mer frequency, TF over GST control)"
same,binding signal,ELF3,"1.35 fold enrichment (6-mer frequency, TF over GST control)"
same,binding signal,CRX,"3.65 fold enrichment (6-mer frequency, TF over GST control)"
